Pf growth 96h: inhibits malaria parasite growth, 96 h | Potency, µM (series often up to 28.7 µM), inactives show at the top dose activity change, negative = inhibition, hits mostly inhibitors | 320,000 compounds, 6.9% hits | P. falciparum luciferase reporter growth, 96 h; further: potency means the concentration at half of the fitted maximal effect
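Erythrocytes infected with luciferase-expressing P. falciparum were dispensed at 2% hematocrit and 0.05% parasitemia (final), then incubated with compounds 96 hours at 37 C in 5% CO2. Luminescence after detection reagent addition reported growth.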
HCMV inh: human cytomegalovirus inhibition | HFF cells, HCMV-luciferase reporter, 72 h; hits give low values | activity change, negative = inhibition, % at 57.5 µM | 410,000 compounds, 4.5% hits | AID 1259415; in the data active means activity change below about -60%; inconclusive means no clear call, values can overlap the other calls; inactive means above about -39%
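After 16 h attachment at 37C, HFF cells received test compound and HCMV-luciferase (1 PFU/cell); reporter luminescence read 72 h later, data normalized against buffer-only and known inhibitor Salinomycin.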
Pf growth 48h: P. falciparum growth inhibition at 48 hours (one generation) | P. falciparum luciferase growth in erythrocytes, 48 h | Potency, µM (doses to about 28.7 µM), inactives show at the highest dose activity change, negative = inhibition, hits mostly inhibitors | 310,000 compounds, 5.9% hits | AID 504832; further: potency means the concentration at half of the fitted maximal effect
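In quantitative HTS format, infected erythrocytes bearing luciferase-reporter parasites were treated for a single generation at 37 C. Luminescence after adding detection reagent served as the growth measure.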
HCV inh: blocks hepatitis C virus. Huh7.5.1 HCVcc-Cre infection, luciferase reporter, 44 h. Potency, µM (series often up to 41.8 µM), without a hit: at the highest dose activity change, negative = inhibition, actives largely listed as inhibitors. 340,000 compounds, 3.4% hits. AID 651820; further: potency means the concentration at half of the fitted maximal effect
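1,000 cells/well; 4 h culture; + compound; + HCVcc-Cre (~0.5 moi); 44 h; luciferase substrate, RT 15 min; read 15 sec.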
Starred values were filed as active, the others as inactive; ? = inconclusive; . = not tested or not shown; [ ] = remark or other dose. In the library only some 13% were active in any assay of this set; here they are far more common. Unless noted, the call rests on the fitted dose curve; in most records, active means well fitted inhibition curve with a large enough effect; inconclusive means small, poorly fitted or top-dose-only effect, or another doubt; inactive means no such curve, though single readings can be large or run the other way. On the % scale 0 is the no-effect control and ±100 the full control effect.

SMILES	Pf growth 96h	HCMV inh	Pf growth 48h	HCV inh
COc1ccccc1N1CCN(CC(=O)Nc2ccc(S(=O)(=O)N3CCCCCC3)cc2)CC1	?	0	?	?
CCCSCCCNC(=O)CN1C(=O)COc2ccc(S(=O)(=O)N3CCC(C)CC3)cc21	.	-8	.	.
O=C(O)c1cc2ccccc2c(Cc2c(O)c(C(=O)O)cc3ccccc23)c1O	.	26	.	.
COC(=O)C(/C=C/c1ccccc1)(c1cn(C)c2ccccc12)C(Nc1ccccc1)c1ccccc1 (stereo unspecified)	.	28	.	.
O=C(CN1C(=O)S/C(=C/c2ccncc2)C1=O)Nc1ccccc1	?	-31	-4%	4%
Cc1ccc(CNC(=O)CSc2nc3c(sc4ccccc43)c(=O)n2CCCC(=O)NCCO)cc1	.	8	.	.
CC1(C)CC(=O)C=C(c2ccc(Oc3ccccc3)cc2)C1	?	23	17%	-7%
COc1ccc(NC(=O)CCn2c(=O)c3cccn3c3ccccc32)c(OC)c1	12µM*	-35	?	?
Cc1ccc2c(CN3CCOCC3)cc(=O)oc2c1	-12%	-3	33%	10%
CCOc1ccc(NC(=O)CN(Cc2ccccc2)S(=O)(=O)c2ccc3nc(C)sc3c2)cc1	.	-26	.	.
Cc1cc(-c2c(C)[nH]n(-c3ccc(Cl)cc3)c2=O)n(-c2ccc(Cl)cc2)n1	1µM*	-10	?	11%
C=CCn1c(COc2ccc(Cl)cc2)nnc1SCc1ccc(C#N)cc1	-25%[5.75 µM]	-39	?	?
COc1ccc(C2CC(c3ccc(Br)cc3)=NN2C(=O)CSC2=NCCS2)cc1 (stereo unspecified)	4.7µM*	-32	?	?
COc1ccc(CN2CCC(C(=O)c3ccc(Cl)cc3)CC2)cc1	?	-37	?	11µM*
CCOc1ccc(N=c2cc(-c3ccc(OC)cc3)oc3ccccc23)cc1	?	-25	?	?
COc1ccc(C(=O)Nc2ccc(Cl)c(S(=O)(=O)N3CCOCC3)c2)cc1	.	-76*	.	8.9µM*
CCn1cnnc1SCC(=O)c1c(N)n(C2CC2)c(=O)[nH]c1=O	?	0	-12%	14%
CCOCCCNC(=O)Cc1ccc(-n2c(CC)nc3cccnc32)cc1	?	-17	-27%	-12%
COc1cccc(C(=O)N/N=C/c2ccc(Oc3ccc([N+](=O)[O-])cn3)c(OC)c2)c1	-2%	-36	4%	10µM*
CC(C)C[C@H]1CN(CCCC[C@H]2CNC(=O)C(=O)N2CCc2ccc(O)cc2)C(=O)C(=O)N1Cc1ccccc1	.	-4	.	.
CCC(C)NC(=O)CSc1nc2n[nH]c(C)c2c(=N)n1-c1ccc(C)c(Cl)c1 (stereo unspecified)	.	-5	.	.
CC(=O)N1CCN(c2ncnc3sc(-c4ccccc4)cc23)CC1	?	-19	17%	?
COC(=O)c1cc(OC)c(OC)cc1NC(=S)Nc1cccc(Cl)c1	13µM*	26	3%	2%
O=C(Nc1cc(C(F)(F)F)ccc1Cl)c1ccncc1	-4%	?	20%	6%
CCOc1ccc(C2C(C(=O)Nc3ccccc3)=C(C)Nc3nc(SCc4cc(C)ccc4C)nn32)cc1 (stereo unspecified)	.	16	.	.
SMILES	Pf growth 96h	HCMV inh	Pf growth 48h	HCV inh
CCC(=O)Nc1sc(C(=O)Nc2ccccc2F)c(C)c1C(=O)OC	2.1µM*	73	6%	-28%
CN(C)CCN(C(=O)c1ccco1)c1nc2c(F)cc(F)cc2s1	.	13	.	.
CCOC(=O)Cc1csc(NC(=O)CSc2nnc(C)n2C)n1	10µM*	4	11%	7%
CC1/C(=N/O)CC(c2ccccc2)N(C)C1c1ccccc1 (stereo unspecified)	?	-12	13µM*	-10%
CC1=C(C(=O)OCCNC(=O)c2ccccc2O)C(c2ccccc2[N+](=O)[O-])C(C(=O)OCC2CCCO2)=C(C)N1 (stereo unspecified)	5.2µM*	?	?	?
COC(=O)C1=C(c2cccc(OCc3ccccc3)c2)C[C@@H]2CC[C@H]1N2C(=O)NCCN1CCOCC1	5.2µM*	-17	?	13%
COc1ccc(-n2cc(CNCc3cccnc3)c(-c3cccc(F)c3)n2)cc1	?	11	13µM*	0%
CCCCOc1c(Cl)cc(C(=O)N2CCN(CC(=O)N3CCCC3)CC2)cc1OCC	?	-29	12µM*	10µM*
CC(C)(C)C(=O)C(Oc1ccc(Cl)cc1)n1ccnc1 (stereo unspecified)	12µM*	-18	-7%	.
O=C(CN1CCCCC1)NCC(=O)Nc1ccc(Br)cc1C(=O)c1ccccc1	122%	13	-3%	11µM*
Cc1cc2c(cc1S(=O)(=O)Nc1ccc(C(C)C)cc1)OCCN2C	12µM*	-13	?	.
CCOC(=O)C1=C(C)NC(=S)NC1c1ccc(-c2ccc(Cl)cc2)o1 (stereo unspecified)	7.4µM*	-32	?	?
COC(=O)C1=C(C)NC(C)=C(C(=O)OC)C1c1ccccc1OCc1c(C)no[n+]1[O-]	6%	-23	12µM*	10%
CCCCNC(=O)c1cc2c(=O)n3cccc(C)c3nc2n(Cc2ccncc2)c1=N	-25%	-2	5.2µM*	8%
O=c1c(-c2cc(-c3ccccc3)nc3c2COc2ccc(Cl)cc2-3)coc2ccccc12	.	8	.	.
Cc1cccc(-n2c(=O)c3c4c(sc3n3c(C)nnc23)CCCC4)c1	.	3	.	.
O=c1ccn([C@@H]2O[C@H](CNCc3ccc(-c4cc(C(F)(F)F)ccc4Cl)o3)[C@@H](O)[C@H]2O)c(=O)[nH]1	.	-25	.	-3%
CCOC(=O)c1c(S(=O)(=O)N2CCCC(C(=O)Nc3cccc(C)n3)C2)c(C)n(C)c1C (stereo unspecified)	?	22	?	15%
O=C(CCN1CCOCC1)NCC(=O)Nc1ccc(Br)cc1C(=O)c1ccccc1	13µM*	-14	11%	0%
Cc1ccc(CNC(=O)CCC2CCCN(Cc3cccc4cccnc34)C2)o1 (stereo unspecified)	?	94	22%	-17%
O=C(Nc1ccc(N2CCCCC2)cc1)c1cncc(Br)c1	.	21	173%	?
Cc1ccc2[nH]c(-c3cccc(N)c3)cc2c1	21%	114	39%	-15%
Cc1cccc(NC(=S)/N=C(\N)Nc2nc(C)c3ccccc3n2)c1	10µM*	?	-2%	4µM*
COc1ccc(NC(=O)C2CCC(CNS(=O)(=O)c3ccc(Br)s3)CC2)c(OC)c1 (stereo unspecified)	.	-31	.	.
CC(C)Cc1ccc(CC(=O)O)cc1	4%	.	-2%	.
SMILES	Pf growth 96h	HCMV inh	Pf growth 48h	HCV inh
Cc1ccc2[nH]c3c(c2c1)CN(C(=O)CN1CCN(c2cccc(C)c2C)CC1)CC3	.	20	?	6.3µM*
O=C(NC1(C(F)(F)F)NC(=O)N(CCc2ccccc2)C1=O)c1ccccc1F (stereo unspecified)	.	-4	.	.
CN(C)CC1CCCCC1C1(O)c2ccccc2CSc2sccc21 (stereo unspecified)	?	43	9.3µM*	?
Cc1ccc(NC(=O)C2CC(O)CN2C(=O)Oc2ccccc2)c(C)c1 (stereo unspecified)	?	26	29%	-3%
CC(=O)N1CCc2cc(CNS(=O)(=O)c3ccccc3C(F)(F)F)ccc21	.	-93*	.	.
COc1cc(OC)c(NC(=O)Nc2sc3nc4n(c(=O)c3c2C)CCC(C)CC4)cc1Cl (stereo unspecified)	.	4	.	.
COc1cccc(NC(=O)c2ccc(N3C(=O)C4CC=C(C)CC4C3=O)cc2)c1 (stereo unspecified)	1.5µM*	-64*	18%	?
CCC(c1nc2ccccc2[nH]1)n1c(-c2cccnc2)nc2ccccc21 (stereo unspecified)	.	-12	.	.
